Consider seven compounds from PubChem BioAssay (NCATS).

The structures appear in SMILES notation. Inconclusive results are not listed. The source made the active and inactive calls. Unless noted, calls come from the whole dose curve; as a rule, active = well fitted curve in the direction sought with a large enough effect; inconclusive = small, poorly fitted or top-dose-only effect, or another doubt; inactive = no such curve, though single readings can be large; an effect the other way counts as inactive or inconclusive.

The nature of experiment [1]: Confirmation and Secondary Assay for Modulators of Hemoglobin Beta Chain Splicing at IVS2 705 locus (AID 930).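 Note: HeLa cells stably expressing the EGFP-705 splicing reporter; GFP fluorescence per well restored by corrected splicing of the IVS2-705 intron in EGFP; % of control where 0% means no effect.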 The essentials:
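Fluorescence gain (488 nm laser, 500-520 nm PMT) reflects restored correct splicing of a mutant IVS2-705 intron inside EGFP in stably transfected HeLa cells after 2-day compound treatment.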

Experiment [2] can be described thus: qHTS Assay for Lipid Storage Modulators (AID 1519; calls by dose curve; for activity change, negative = inhibition: % is set by controls: 0 for no effect and ±100 for the full control effect). Conditions: Drosophila S3 cells, BODIPY lipid droplet/cell ratio, laser cytometry, cells loaded with oleic acid. In short, it runs like this:
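Cells seeded at 5,000 per well were treated with compounds over a concentration series and loaded with oleic acid (400 uM, as added). Lipid droplet fluorescence (488 nm excitation, 500-530 nm channel) was read by laser-scanning cytometry and normalized to 20 uM Triacsin C.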
A general note: In qHTS, concentration-response curves come from the screen itself.

For experiment [3], the target named is Ubiquitin carboxyl-terminal hydrolase 1 (Homo sapiens) (UniProt O94782). The experiment in a line: Inhibitors of USP1/UAF1: Pilot qHTS (AID 504865).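 Note: rhodamine fluorescence freed from ubiquitin-rhodamine substrate followed over time; top concentration of the series differs between compounds; % is set by controls: 0 for no effect and ±100 for the full control effect; nearly all actives have a fitted effect of over 35% in size.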 The essentials: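 USP1/UAF1 complex (1nM) preincubated with compound 15 min at room temperature, then Ub-Rho substrate (150nM final) added. Fluorescence read kinetically at 480/540 nm, 6 reads every 60 seconds. Buffer: 50mM HEPES pH 7.8, 0.5mM EDTA, 0.1 mg/ml BSA, 1mM TCEP, 0.01% Tween-20.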

Experiment [4] addresses Luciferin 4-monooxygenase (Photinus pyralis) (UniProt P08659). The experiment in a line: Biochemical firefly luciferase enzyme assay for NPC (AID 624030).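 Note: purified P. pyralis luciferase at 10 nM with luciferin and ATP substrate; 0% = DMSO and -100% = full luciferase inhibition by PTC124 control; nearly all actives have a fitted effect of over 70% in size.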 In short, it runs like this:
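Direct inhibition of firefly luciferase enzyme (10 nM final, 50 mM Tris Acetate) assessed by luminescence within 5 minutes. Percent activity scaled between DMSO and PTC124 positive control, with concentration-effect curves classified by fit quality and response.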

Experiment [5] in a line: P-glycoprotein substrates identified in KB-8-5-11 adenocarcinoma cell line, qHTS therapeutic library screen (AID 1346987). Note: nearly all actives have a fitted effect of over 65% in size. Note: potency is the fitted concentration of half-maximal effect. The essentials: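 In this qHTS, P-gp-rich KB-8-5-11 cells received library compounds across a concentration range. Viability was quantified by luminescence after 72 h at 37 degree C.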
The test system of experiment [6] is KB-3-1. The experiment in a line: Cytotoxic Profiling of Annotated Libraries Using Quantitative High-Throughput Screening (AID 1296008). For max response: % is set by controls: 0 for no effect and ±100 for the full control effect. Note: nearly all actives have a fitted effect of over 60% in size. Note: potency is the fitted concentration of half-maximal effect. Conditions: Five cell lines viability, CellTiter-Glo ATP luminescence, 48-72 h; max response: stronger effect = lower value. The essentials: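 Cytotoxicity was measured as CellTiter-Glo ATP luminescence, read after 10 min at room temperature. Compound treatment of the cells lasted 48 or 72 hr at 37 degrees Celsius in a qHTS format.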
A general note: In ATP-based viability assays light output follows the ATP content of the culture.

Experiment [7] has as its system astro. Put plainly: Drug repurposing screens with cells derived from glioblastoma tumor samples (AID 1345199). Note: nearly all actives have a fitted effect of over 40% in size. Note: potency is the fitted concentration of half-maximal effect. As to conditions: viability, ATP luminescence, 48 h; series mostly up to 45.9 µM. The essentials: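 Primary testing used CD133+ neurospheres from four GBM patients, seven concentrations, 48 h exposure and ATP-based viability; confirmation added three slower-growing patient lines.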

A short description of experiment [8]: qHTS Assay for Identifying Gametocytocidal Compounds (AID 743244).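 Note: % is set by controls: 0 for no effect and ±100 for the full control effect; actives lower the fluorescent signal which means gametocytes are killed.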 As to conditions: P. falciparum 3D7 stage III-V gametocytes, alamarBlue, 72 h; max response: stronger effect = lower value. In short, it runs like this: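 P. falciparum 3D7 stage III–V gametocytes (20,000 cells/well) were exposed to compounds for 72 h at 37 °C, 5% CO2. AlamarBlue was then added for 24 h; decreased resorufin fluorescence (Ex 525/Em 598 nm) indicated loss of viability.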

Experiment [9] is described as follows: qHTS for Inhibitors of the Functional Ribonucleoprotein Complex (vRNP) of Lassa (LASV) Arenavirus: LASV Primary Screen - GLuc reporter signal (AID 1347082; calls by dose curve; tested in HEK293 reporter line; note: potency is the fitted concentration of half-maximal effect; nearly all actives have a fitted effect of over 60% in size).
The nature of experiment [10]: Primary qHTS for inhibitors of SARS-S pseudo-typed particle cell entry (AID 1479145; calls by dose curve; note: % is set by controls: 0 for no effect and ±100 for the full control effect; nearly all actives have a fitted effect of over 45% in size).
The nature of experiment [11]: Primary qHTS for Huh7 cytotoxicity: counterscreen for inhibitors of MERS-S pseudotyped particle cell entry (AID 1479147; calls by dose curve). Conditions: outcome: dose series up to 57.1 µM unless noted.
Experiment [12] in a line: Primary qHTS for inhibitors of MERS-S pseudo-typed particle cell entry (AID 1479149; calls by dose curve; note: nearly all actives have a fitted effect of over 60% in size).
The nature of experiment [13]: Primary qHTS for Vero E6 cytotoxicity: counterscreen for inhibitors of SARS-S pseudo-typed particle cell entry (AID 1479150; calls by dose curve; note: % is set by controls: 0 for no effect and ±100 for the full control effect). As to conditions: outcome: dose series up to 57.1 µM unless noted.
A short description of experiment [14]: Cytotoxicity counterscreen for inhibitors of SARS-CoV-2 cell entry (AID 1645845; calls by dose curve; note: % is set by controls: 0 for no effect and ±100 for the full control effect; nearly all actives have a fitted effect of over 50% in size). In short, it runs like this: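 ATP-content luminescence (ATPLite 1step, 15 min RT) read after 48 h compound exposure of Expi293F cells stably expressing human ACE2; normalized to cells-only wells and media-only wells.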
(A counterscreen serves to expose hits that act by an unwanted route or on another target.)

Luciferin 4-monooxygenase (Photinus pyralis), sequence (P08659 whole entry, looked up): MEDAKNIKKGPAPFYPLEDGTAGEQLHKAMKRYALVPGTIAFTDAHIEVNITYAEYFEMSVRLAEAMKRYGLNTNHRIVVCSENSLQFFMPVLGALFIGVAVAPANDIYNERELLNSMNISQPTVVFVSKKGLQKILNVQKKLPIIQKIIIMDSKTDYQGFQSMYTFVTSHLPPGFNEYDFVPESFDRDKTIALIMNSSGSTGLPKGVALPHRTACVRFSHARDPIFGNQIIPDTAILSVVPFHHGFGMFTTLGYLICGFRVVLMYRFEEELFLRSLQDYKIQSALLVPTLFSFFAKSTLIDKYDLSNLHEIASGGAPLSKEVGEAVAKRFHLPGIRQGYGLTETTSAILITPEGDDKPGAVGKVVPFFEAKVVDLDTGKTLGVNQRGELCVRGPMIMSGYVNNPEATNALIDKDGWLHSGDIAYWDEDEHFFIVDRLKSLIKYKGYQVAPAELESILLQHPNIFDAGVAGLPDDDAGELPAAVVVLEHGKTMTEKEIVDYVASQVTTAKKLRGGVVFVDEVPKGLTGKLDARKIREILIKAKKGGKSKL
Ubiquitin carboxyl-terminal hydrolase 1 (Homo sapiens), sequence (O94782 whole entry, looked up): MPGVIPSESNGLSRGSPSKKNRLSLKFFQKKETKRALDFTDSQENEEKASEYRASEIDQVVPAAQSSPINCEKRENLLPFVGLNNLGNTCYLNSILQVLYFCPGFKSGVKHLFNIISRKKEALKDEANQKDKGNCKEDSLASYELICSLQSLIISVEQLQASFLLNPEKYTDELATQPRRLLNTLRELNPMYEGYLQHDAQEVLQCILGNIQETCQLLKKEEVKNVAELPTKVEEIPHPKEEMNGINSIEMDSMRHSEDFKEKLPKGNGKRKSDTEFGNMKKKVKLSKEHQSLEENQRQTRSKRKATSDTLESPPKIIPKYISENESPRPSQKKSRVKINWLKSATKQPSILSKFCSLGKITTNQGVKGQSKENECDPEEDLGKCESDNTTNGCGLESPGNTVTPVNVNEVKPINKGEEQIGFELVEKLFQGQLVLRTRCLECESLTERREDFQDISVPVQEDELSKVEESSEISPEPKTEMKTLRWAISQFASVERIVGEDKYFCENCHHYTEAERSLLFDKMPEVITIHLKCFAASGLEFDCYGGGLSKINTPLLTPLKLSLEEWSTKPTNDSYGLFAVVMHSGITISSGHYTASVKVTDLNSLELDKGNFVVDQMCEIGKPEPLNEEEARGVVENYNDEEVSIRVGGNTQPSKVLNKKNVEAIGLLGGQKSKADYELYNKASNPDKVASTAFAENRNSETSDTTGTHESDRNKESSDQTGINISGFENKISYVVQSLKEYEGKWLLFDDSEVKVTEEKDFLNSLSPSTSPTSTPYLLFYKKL

Consider `CCN(CC)/[N+]([O-])=N/O`, for which, in experiment [1], the call was inactive. For the same compound, the activity change, negative = inhibition in experiment [2] (at 57.5 µM (top of the series)) was 8.09% (inactive). For the same compound, the max response in [2] (measured here: cell count channel max response) is -15%; in [2] (measured here: lipid channel max response), -4.74%; in experiment [6], -8.01% (inactive). The Potency result in [3], in experiment [4], in [5] and in experiment [7] was “inactive” each time.
Take `CN[C@@]1(c2ccccc2Cl)CCCCC1=O`: the max response in experiment [8] is 0.413% (inactive); in experiment [6] it was -16.7% (inactive). In addition, the Potency entry in experiment [5] and in experiment [7] was “inactive” each time.
For `CC(=O)O[C@H]1C[C@H](O[C@H]2[C@@H](O)C[C@H](O[C@H]3[C@@H](O)C[C@H](OC4CC[C@@]5(C)C(CC[C@@H]6[C@@H]5CC[C@]5(C)[C@@H](C7=CC(=O)OC7)[C@@H](O)C[C@]65O)C4)O[C@@H]3C)O[C@@H]2C)O[C@H](C)[C@H]1O[C@@H]1O[C@H](CO)[C@@H](O)[C@H](O)[C@H]1O` (stereo partly specified), in experiment [8], the max response was 7.87% (inactive). The Potency in experiment [5] was 1300 nM (active); in experiment [9], 794 nM (active); in experiment [6], 1300 nM (active); in [7], 708 nM (active).
`CC(C)C[C@H]1C(=O)N2CCC[C@H]2[C@]2(O)O[C@](NC(=O)[C@@H]3C[C@@H]4c5cccc6[nH]cc(c56)C[C@H]4N(C)C3)(C(C)C)C(=O)N12`: the Potency result in experiment [10], in [12] and in experiment [14] was “inactive” throughout. In addition, the compound was classed as inactive in experiment [11] and in [13]. The max response in experiment [6] was -14.2% (inactive).
With `CNC(C)Cc1ccccc1` (stereo unspecified), the Potency entry in [4], in [5] and in experiment [7] was “inactive” in each case. For the same compound, the figures for the max response in experiment [8] and in [6] were 7.96% (inactive) and -8.49% (inactive), respectively.
Regarding `CCC(=O)O[C@](Cc1ccccc1)(c1ccccc1)[C@H](C)CN(C)C`, the results for the max response in experiment [8] and in [6] were 0.382% (inactive) and 0.566% (inactive), respectively. For the same compound, the Potency in [5] was 20000 nM (active). Besides, the Potency result in experiment [7] was “inactive”.
Take `C[C@@H]1[C@H]2Cc3ccc(O)cc3[C@]1(C)CCN2C`: the max response in experiment [8] was -6.63% (inactive); in experiment [6], -14.3% (inactive). The Potency entry in experiment [7] is “inactive”.
